Measurements from the supplement of paper PMC10849652.
Of roughly 7,900 targets only a part is listed; those with a hit were picked by preference. About 0.6% of all pairs of compound and target were hits. Unmarked numbers belong to inactive results.

Legend:
Assay in all cases: log2 fold change, soluble protein after heating vs DMSO (PISA); higher = thermal stabilisation; K562 cells, 10 uM, 30 min; active = over 0.2 and 3.5 SD of the protein, either way, in both replicates (recomputed)
[1] = compound: CC[C@@H]1C(=O)N(C)c2cnc(Nc3ccc(C(=O)NC4CCN(C)CC4)cc3OC)nc2N1C1CCCC1
Procedure, shortened: (§1)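 For each measurement, 10 μM compound was applied for 30 min to K562 cells at 2×10^6 cells/mL. Aliquots were heated for 3 min across 48°C-58°C, pooled, and extracted in PBS with 0.5% NP-40 at 4°C; the supernatant after 21,000xg for 90 min was soluble protein. This was quantified by TMTpro 16plex LC-MS/MS with channel sums equalised, and thermal stability was reported relative to control samples from duplicates, on a log2 fold-change scale.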

[2] = compound: CC[C@@H]1C(=O)N(C)c2cnc(Nc3ccc(C(=O)N[C@H]4CC[C@H](N5CCN(CC6CC6)CC5)CC4)cc3OC)nc2N1C(C)C [volasertib]
Procedure, shortened: as §1

[3] = compound: CC[C@H](C)N1C=C(C2=C(C=C(C=C21)C3=CN=C(C=C3)N4CCNCC4)C(=O)NCC5=C(C=C(NC5=O)C)C)C
Procedure, shortened: as §1

[4] = compound: CC[C@H](C)[C@@H](C(=O)N[C@@H]([C@@H](C)O)C(=O)N[C@@H](CC(C)C)C(=O)[C@]1(CO1)C)NC(=O)[C@H]([C@@H](C)CC)N(C)C(=O)C [epoxomicin]
Procedure, shortened: as §1

[5] = compound: CCn1c(C(=O)N(C2CC2)C2CC2)cc2c3c(ncn3C)c(Nc3cc(C)n(C)n3)nc21
Procedure, shortened: as §1

[6] = compound: CCn1cc(-c2ccnc3[nH]c(-c4cccc(CN(C)C)c4)cc23)c(-c2ccc(NC(=O)N(C)C)cc2)n1
Procedure, shortened: as §1

[7] = compound: CN(C)CC(=O)Nc1ccc2[nH]c(=O)c3ccccc3c2c1
Procedure, shortened: as §1

[8] = compound: CN(CCOC1=CC=C(C=C1)C[C@H]2C(=O)NC(=O)S2)C3=CC=CC=N3 (racemic) [rosiglitazone]
Procedure, shortened: as §1

[9] = compound: CN1C2=C(C3=C1C(=O)N(N=C3)CC4=CC(=CC=C4)N)SC(=C2)S(=O)C
Procedure, shortened: as §1

[10] = compound: CN1CCC(CNc2ccc3ncc(-c4cccc(OC(F)(F)F)c4)n3n2)CC1
Procedure, shortened: as §1

[11] = compound: CN1CCN(CCOc2cc(OC3CCOCC3)c3c(Nc4c(Cl)ccc5c4OCO5)ncnc3c2)CC1 [saracatinib]
Procedure, shortened: as §1

[12] = compound: CN1CCN(c2nc(C3=C(c4c[nH]c5ccccc45)C(=O)NC3=O)c3ccccc3n2)CC1 [sotrastaurin]
Procedure, shortened: as §1

[13] = compound: CN1CC[C@H](c2c(O)cc(O)c3c(=O)cc(-c4ccccc4Cl)oc23)[C@H](O)C1 [alvocidib]
Procedure, shortened: as §1

[14] = compound: CN1CCc2c(c3ccccc3n2Cc2ccc(C(=O)NO)cc2)C1 [Tubastatin A]
Procedure, shortened: as §1

[15] = compound: CNC(=O)C1=CC=CC=C1NC2=NC(=NC=C2Cl)NC3=C(C=C(C=C3)N4CCOCC4)OC
Procedure, shortened: as §1

[16] = compound: CNC(=O)c1ccc(Nc2ncc(C(F)(F)F)c(NCc3nccnc3N(C)S(C)(=O)=O)n2)cc1 [defactinib]
Procedure, shortened: as §1

[17] = compound: CNCc1ccc(-c2[nH]c3cc(F)cc4c3c2CCNC4=O)cc1 [rucaparib]
Procedure, shortened: as §1

[18] = compound: CNc1nc(-c2ccc3c(N)n[nH]c3c2)cc(N2C[C@@H](C(=O)NC3CCCCC3)CC[C@H]2C)n1
Procedure, shortened: as §1

[19] = compound: COC(=O)N[C@@H](C)CNc1nccc(-c2cn(C(C)C)nc2-c2cc(Cl)cc(NS(C)(=O)=O)c2F)n1 [encorafenib]
Procedure, shortened: as §1

[20] = compound: COC(=O)[C@H](CCSC)NC(=O)C1=C(C=C(C=C1)NC[C@H](CS)N)C2=CC=CC=C2
Procedure, shortened: as §1

UniProt Q03468, sequence (Q03468 whole entry, looked up): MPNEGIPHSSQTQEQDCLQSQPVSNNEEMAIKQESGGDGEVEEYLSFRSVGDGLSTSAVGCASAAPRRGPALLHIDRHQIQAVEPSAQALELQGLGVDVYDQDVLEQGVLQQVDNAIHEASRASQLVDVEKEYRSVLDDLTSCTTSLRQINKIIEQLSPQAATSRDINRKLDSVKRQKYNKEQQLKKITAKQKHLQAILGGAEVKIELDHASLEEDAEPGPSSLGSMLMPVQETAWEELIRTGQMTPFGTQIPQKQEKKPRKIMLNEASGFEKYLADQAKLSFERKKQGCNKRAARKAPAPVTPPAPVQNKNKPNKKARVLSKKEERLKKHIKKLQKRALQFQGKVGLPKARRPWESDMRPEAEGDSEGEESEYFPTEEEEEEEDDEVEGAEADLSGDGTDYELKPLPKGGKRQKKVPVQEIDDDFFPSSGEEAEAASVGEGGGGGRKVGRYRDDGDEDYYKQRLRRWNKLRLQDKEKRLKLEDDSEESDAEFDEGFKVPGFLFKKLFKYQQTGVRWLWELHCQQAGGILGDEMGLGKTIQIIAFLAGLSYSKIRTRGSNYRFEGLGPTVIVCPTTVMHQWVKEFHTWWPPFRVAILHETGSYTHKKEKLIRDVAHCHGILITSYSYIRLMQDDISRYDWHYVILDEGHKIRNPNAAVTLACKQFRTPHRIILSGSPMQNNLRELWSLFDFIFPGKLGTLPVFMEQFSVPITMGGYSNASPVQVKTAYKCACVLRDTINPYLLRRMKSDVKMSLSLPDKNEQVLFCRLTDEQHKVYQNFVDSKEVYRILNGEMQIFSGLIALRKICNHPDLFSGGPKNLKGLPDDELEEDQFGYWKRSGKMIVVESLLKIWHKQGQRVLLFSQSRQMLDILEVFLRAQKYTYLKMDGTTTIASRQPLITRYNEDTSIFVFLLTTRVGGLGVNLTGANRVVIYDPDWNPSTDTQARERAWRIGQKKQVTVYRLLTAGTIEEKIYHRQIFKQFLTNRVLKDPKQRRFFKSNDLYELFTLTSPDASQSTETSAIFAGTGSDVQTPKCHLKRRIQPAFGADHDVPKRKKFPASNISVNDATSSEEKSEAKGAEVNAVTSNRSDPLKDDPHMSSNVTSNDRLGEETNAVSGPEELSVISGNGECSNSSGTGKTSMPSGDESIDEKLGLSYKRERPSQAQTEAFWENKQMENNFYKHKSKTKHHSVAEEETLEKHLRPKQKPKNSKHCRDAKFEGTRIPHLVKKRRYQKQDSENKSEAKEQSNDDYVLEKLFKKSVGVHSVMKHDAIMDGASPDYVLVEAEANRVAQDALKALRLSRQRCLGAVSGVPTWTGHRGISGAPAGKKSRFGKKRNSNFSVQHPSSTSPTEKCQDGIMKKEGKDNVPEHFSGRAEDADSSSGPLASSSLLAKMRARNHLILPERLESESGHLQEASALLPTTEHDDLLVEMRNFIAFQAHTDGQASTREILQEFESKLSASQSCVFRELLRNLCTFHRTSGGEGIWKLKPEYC
UniProt Q96A65, sequence (Q96A65 whole entry, looked up): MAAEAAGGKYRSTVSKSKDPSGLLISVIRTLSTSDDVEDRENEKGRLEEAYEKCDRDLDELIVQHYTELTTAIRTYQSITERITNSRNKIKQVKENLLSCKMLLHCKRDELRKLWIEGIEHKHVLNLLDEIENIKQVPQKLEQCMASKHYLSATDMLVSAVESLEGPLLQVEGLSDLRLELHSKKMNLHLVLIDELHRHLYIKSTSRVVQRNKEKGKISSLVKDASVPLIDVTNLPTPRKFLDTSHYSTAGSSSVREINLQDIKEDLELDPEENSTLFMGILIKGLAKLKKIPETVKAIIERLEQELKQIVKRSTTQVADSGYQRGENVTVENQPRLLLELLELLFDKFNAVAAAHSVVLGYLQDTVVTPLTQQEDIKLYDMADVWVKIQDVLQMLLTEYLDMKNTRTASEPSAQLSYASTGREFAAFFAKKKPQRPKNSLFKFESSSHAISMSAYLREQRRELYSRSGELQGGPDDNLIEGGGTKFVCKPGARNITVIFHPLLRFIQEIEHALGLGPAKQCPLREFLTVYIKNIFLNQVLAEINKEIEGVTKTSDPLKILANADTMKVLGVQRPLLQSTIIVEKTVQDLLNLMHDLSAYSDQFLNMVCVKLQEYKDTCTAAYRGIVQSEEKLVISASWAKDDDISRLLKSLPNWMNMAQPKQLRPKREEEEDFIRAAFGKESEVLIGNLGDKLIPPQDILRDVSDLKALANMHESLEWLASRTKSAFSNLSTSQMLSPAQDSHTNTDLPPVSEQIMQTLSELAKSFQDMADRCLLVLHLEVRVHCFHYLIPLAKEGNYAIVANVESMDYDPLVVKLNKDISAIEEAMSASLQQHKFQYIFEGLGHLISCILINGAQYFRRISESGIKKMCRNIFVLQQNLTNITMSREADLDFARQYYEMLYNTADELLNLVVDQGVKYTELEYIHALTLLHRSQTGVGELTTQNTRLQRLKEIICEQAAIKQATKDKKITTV
UniProt Q9UBM7, sequence (Q9UBM7 whole entry, looked up): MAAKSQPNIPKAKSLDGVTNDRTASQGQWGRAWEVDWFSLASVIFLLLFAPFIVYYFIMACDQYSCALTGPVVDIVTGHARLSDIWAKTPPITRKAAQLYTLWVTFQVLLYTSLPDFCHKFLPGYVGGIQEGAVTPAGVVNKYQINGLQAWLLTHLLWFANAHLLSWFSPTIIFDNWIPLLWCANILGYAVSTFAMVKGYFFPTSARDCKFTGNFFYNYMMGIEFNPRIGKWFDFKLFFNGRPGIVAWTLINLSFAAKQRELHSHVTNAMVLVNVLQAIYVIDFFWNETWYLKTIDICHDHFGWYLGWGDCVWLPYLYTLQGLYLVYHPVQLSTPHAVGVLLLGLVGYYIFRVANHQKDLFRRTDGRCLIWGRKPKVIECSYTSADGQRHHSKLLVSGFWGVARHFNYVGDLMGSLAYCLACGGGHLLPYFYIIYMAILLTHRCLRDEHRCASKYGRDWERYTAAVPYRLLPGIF

| Target | log2 fold change [1] | log2 fold change [2] | log2 fold change [3] | log2 fold change [4] | log2 fold change [5] | log2 fold change [6] | log2 fold change [7] | log2 fold change [8] | log2 fold change [9] | log2 fold change [10] | log2 fold change [11] | log2 fold change [12] | log2 fold change [13] | log2 fold change [14] | log2 fold change [15] | log2 fold change [16] | log2 fold change [17] | log2 fold change [18] | log2 fold change [19] | log2 fold change [20] |
| --- | --- | --- | --- | --- | --- | --- | --- | --- | --- | --- | --- | --- | --- | --- | --- | --- | --- | --- | --- | --- |
| DHCR7 (UniProt Q9UBM7) | 0.409 | 1.68 (active) | 0.054 | 0.154 | -0.044 | 0.522 (active) | 0.085 | 0.032 | -0.055 | 0.203 | 0.412 | -0.033 | -0.042 | 0.087 | -0.181 | -0.01 | 0.143 | 0.087 | 0.084 | -0.048 |
| ERCC6 (UniProt Q03468) | 0.072 | -0.135 | -0.06 | 0.015 | 0.074 | -0.091 | 0.004 | -0.221 | -0.009 | 0.08 | -0.006 | 0.169 | -0.04 | -0.093 | 0.126 | 0.016 | 0 | -0.085 | -0.088 | 0.055 |
| EXOC4 (UniProt Q96A65) | -0.145 | -0.606 (active) | 0.095 | 0.005 | -0.129 | 0.021 | 0.061 | 0.021 | 0.103 | -0.243 | -0.013 | -0.224 | -0.131 | 0.058 | -0.04 | -0.049 | 0.183 | 0.015 | 0.14 | 0.01 |
